Reference: PubChem BioAssay (NCATS)
Values joined by “and” are separate entries in the source; they are usually repeats but may differ in a detail not shown here. Identical values can stand only once. Records with an inconclusive call do not appear. Active and inactive are the calls of the source. Unless noted, calls come from the whole dose curve; as a rule, active = well fitted curve in the direction sought with a large enough effect; inconclusive = small, poorly fitted or top-dose-only effect, or another doubt; inactive = no such curve, though single readings can be large; an effect the other way counts as inactive or inconclusive.

What was measured:
[1] = Cell Viability - Renal Proximal Tubule (AID 545); details: renal proximal tubule cells viability, primary cells of rat origin; at 91.7 µM (top of the series);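 note: cells exposed to compound for 40 hours; nearly all actives have a fitted effect of over 40% in size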
Procedure, shortened: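 Rat kidney proximal tubule cells, freshly isolated; 1000 cells/well, 5 hr settle, compound 40 hr 37 °C. CellTiter-Glo 20 min RT, luminescence read. AC50 by standard Hill fit.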

[2] = Cellular Toxicity (caspase-3) Jurkat (AID 655); details: Jurkat caspase-3 activation, luminescence, DMSO = 0%, tamoxifen = 100%; at 92.2 µM (top of the series);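 note: cells exposed to compound for 16 h at 37 °C before reading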
Procedure, shortened: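 Luminescent caspase-3/7 readout (aminoluciferin substrate cleavage) in human T-cell leukemia Jurkat cells after 16 hr compound exposure. Concentration-response normalized to DMSO and 100 uM tamoxifen; AC50 by standard Hill equation.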

[3] = Cell Viability - LYMP2-001 (AID 921);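 note: 0% = DMSO only and full inhibition = tetraoctylammonium bromide control wells; nearly all actives have a fitted effect of over 70% in size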
Procedure, shortened: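 CellTiter-Glo luminescence (intracellular ATP) after 24 hr compound exposure at 37 C, 2500 lymphoblastoid cells/well in complete medium. AC50 fitted with standard Hill equation; tetraoctylammonium bromide positive control.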

[4] = Cell Viability - LYMP1-003 - Assay at 24 hr (AID 963);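 note: plate controls were DMSO only for no effect and tetraoctylammonium bromide positive control for full effect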
Procedure, shortened: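 Concentration-response qHTS: ATP loss measured by CellTiter-Glo luminescence after 24 h compound exposure at 37 C. Cells were LYMP1-003 human lymphoblastoid, 2500 per well. AC50 derived via standard Hill equation modeling.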

[5] = Cell Viability - LYMP2-004 (AID 966);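 note: plate controls were DMSO only for no effect and tetraoctylammonium bromide control for full effect; nearly all actives have a fitted effect of over 65% in size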
Procedure, shortened: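 AC50 values come from Hill modelling of concentration-dependent loss of intracellular ATP, measured by CellTiter-Glo luminescence. Human LYMP2-004 lymphoblastoid cells (2500/well) were exposed to compound for 24 h at 37 C.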

[6] = Cell Viability - LYMP2-005 (AID 967);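 note: plate controls were DMSO only for no effect and 92 µM tetraoctylammonium bromide control for full effect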
Procedure, shortened: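 Steps: seed 2500 LYMP2-005 cells/well, incubate 5 h at 37 C, add compound, incubate 24 h at 37 C, add CellTiter-Glo, wait 30 min at RT, read luminescence. Concentration-response data fitted to Hill equation for AC50.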

[7] = Cell Viability - LYMP2-019 (AID 973);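 note: 0% = DMSO alone and full effect = 92 µM tetraoctylammonium bromide; nearly all actives have a fitted effect of over 55% in size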
Procedure, shortened: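 AC50 values come from Hill-equation fits of luminescent intracellular ATP (CellTiter-Glo, 30 min, room temperature) following 24 h compound exposure at 37 C. Cells: LYMP2-019 lymphoblastoid line, 2500 per well, in complete culture medium.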

[8] = Cell Viability - LYMP2-021 (AID 974); note: % is set by controls: 0 for no effect and ±100 for the full control effect; nearly all actives have a fitted effect of over 55% in size
Procedure, shortened: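 AC50 values come from Hill-equation fits to CellTiter-Glo luminescence (ATP content), read after 24 hour compound exposure at 37 C of 2500 LYMP2-021 lymphoblastoid cells/well; tetraoctylammonium bromide as positive control.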

[9] = Cell Viability - LYMP2-023 (AID 975);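 note: cellular ATP measured by luciferase luminescence as viability proxy; plate controls were DMSO only for no effect and 92 µM tetraoctylammonium bromide control for full effect; nearly all actives have a fitted effect of over 55% in size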
Procedure, shortened: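 Intracellular ATP, read by CellTiter-Glo luminescence, reports viability after 24 hr compound exposure at 37 C. 2500 lymphoblastoid cells/well (LYMP2-023) seeded 5 hr beforehand; Hill fits give AC50; positive control tetraoctylammonium bromide.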

[10] = Cell Viability - LYMP2-025 (AID 976);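 note: plate controls were DMSO only for no effect and tetraoctylammonium bromide control for full effect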
Procedure, shortened: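 Cytotoxicity read as loss of intracellular ATP (luciferase luminescence) after 24 h compound treatment at 37 C. Uses LYMP2-025 lymphoblastoid cells in 1536-well format; Hill-equation modelling gives AC50; tetraoctylammonium bromide as positive control.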

[11] = Cell Viability - LYMP2-002 (AID 977);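 note: plate controls were DMSO only for no effect and 92 µM tetraoctylammonium bromide for full effect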
Procedure, shortened: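 Human lymphoblastoid cells, 2500/well, complete medium; 5 h 37 C settle; compound 24 h 37 C; CellTiter-Glo, 30 min RT; luminescence. Decrease in ATP = cytotoxicity; AC50 via Hill equation.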

[12] = Cell Viability - LYMP2-006 (AID 978); note: % is set by controls: 0 for no effect and ±100 for the full control effect; nearly all actives have a fitted effect of over 60% in size
Procedure, shortened: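 qHTS, 1536-well; 2500 cells/well, 5 hr 37 C; cpd 24 hr 37 C; CellTiter-Glo 30 min RT; luminescence. Tetraoctylammonium bromide pos. ctrl. AC50 via Hill eqn.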

[13] = Cell Viability - LYMP2-014 (AID 983);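 note: plate controls were DMSO only for no effect and 92 µM tetraoctylammonium bromide for full effect; nearly all actives have a fitted effect of over 50% in size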
Procedure, shortened: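 Intracellular ATP loss, read by luciferase luminescence, measures acute cytotoxicity after 24 h compound exposure of lymphoblastoid LYMP2-014 cells (2500/well, 37 C). Concentration-response data fitted to the Hill equation for AC50.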

[14] = Cell Viability - LYMP2-016 (AID 984); note: % is set by controls: 0 for no effect and ±100 for the full control effect; nearly all actives have a fitted effect of over 55% in size
Procedure, shortened: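 qHTS, 1536-well: 2500 LYMP2-016 cells/well, 5 hr 37 C, compound added, 24 hr 37 C, CellTiter-Glo 30 min RT, luminescence. Tetraoctylammonium bromide positive control. AC50 via Hill fit.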

[15] = Cell Viability - LYMP2-026 (AID 989); note: % is set by controls: 0 for no effect and ±100 for the full control effect; nearly all actives have a fitted effect of over 50% in size
Procedure, shortened: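 Cytotoxicity read as ATP-dependent luminescence (CellTiter-Glo, 30 min room temperature) after 24 h compound treatment at 37 C. LYMP2-026 lymphoblastoid line seeded at 2500 cells/well; AC50 derived by standard Hill equation.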

[16] = Cell Viability - LYMP1-002 - Assay at 24 hr (AID 993); note: % is set by controls: 0 for no effect and ±100 for the full control effect
Procedure, shortened: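 qHTS cytotoxicity at 24 h: CellTiter-Glo ATP luminescence in lymphoblastoid line LYMP1-002 incubated with compound at 37 °C. Concentration-response modeled with the Hill equation for AC50; tetraoctylammonium bromide served as positive control.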

[17] = target: Thyroid hormone receptor beta (Homo sapiens) (UniProt P10828); assay: qHTS assay for small molecule agonists of thyroid hormone receptor beta signaling (AID 588545; calls by dose curve;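 note: 0% = DMSO only and 100% = 10 nM T3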)
Thyroid hormone receptor beta (Homo sapiens), sequence (P10828 whole entry, looked up): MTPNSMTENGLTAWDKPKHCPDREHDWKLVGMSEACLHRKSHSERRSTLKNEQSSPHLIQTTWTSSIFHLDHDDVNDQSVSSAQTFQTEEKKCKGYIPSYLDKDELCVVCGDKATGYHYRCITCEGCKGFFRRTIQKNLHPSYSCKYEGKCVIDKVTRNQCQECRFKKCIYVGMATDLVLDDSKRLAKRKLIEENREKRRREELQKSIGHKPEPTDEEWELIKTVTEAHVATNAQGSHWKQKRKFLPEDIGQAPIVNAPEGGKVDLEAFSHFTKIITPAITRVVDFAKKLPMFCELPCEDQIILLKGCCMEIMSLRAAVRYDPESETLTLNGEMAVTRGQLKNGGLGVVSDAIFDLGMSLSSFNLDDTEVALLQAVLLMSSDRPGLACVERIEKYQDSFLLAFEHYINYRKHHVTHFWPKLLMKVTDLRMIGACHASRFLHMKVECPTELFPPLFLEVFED
Procedure, shortened: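 TR-UAS-bla-GripTite HEK 293 cells in medium with 2% charcoal/dextran FBS, 0.1 mM NEAA and 1 mM sodium pyruvate were treated with titrated compounds for 18 hrs at 37 C. Beta-lactamase reporter was read with CCF4 dye (ex 405, em 460/530 nm); EC50 from Hill fits.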

[18] = target: Retinoic acid receptor RXR-alpha (Homo sapiens) (UniProt P19793); assay: qHTS assay for small molecule antagonists of retinoid X receptor alpha signaling (AID 588546; active = well fitted inhibition curve with a large enough effect in the signal ratio, with a control signal flat, not every such curve was filed as active; the % refers to the signal ratio;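 note: cells stimulated with 9-cis-retinoic acid as agonist; % is set by controls: 0 for no effect and ±100 for the full control effect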); details: HEK293T RXRa-UAS-bla, beta-lactamase ratio, antagonist mode
Retinoic acid receptor RXR-alpha (Homo sapiens), sequence (P19793 whole entry, looked up): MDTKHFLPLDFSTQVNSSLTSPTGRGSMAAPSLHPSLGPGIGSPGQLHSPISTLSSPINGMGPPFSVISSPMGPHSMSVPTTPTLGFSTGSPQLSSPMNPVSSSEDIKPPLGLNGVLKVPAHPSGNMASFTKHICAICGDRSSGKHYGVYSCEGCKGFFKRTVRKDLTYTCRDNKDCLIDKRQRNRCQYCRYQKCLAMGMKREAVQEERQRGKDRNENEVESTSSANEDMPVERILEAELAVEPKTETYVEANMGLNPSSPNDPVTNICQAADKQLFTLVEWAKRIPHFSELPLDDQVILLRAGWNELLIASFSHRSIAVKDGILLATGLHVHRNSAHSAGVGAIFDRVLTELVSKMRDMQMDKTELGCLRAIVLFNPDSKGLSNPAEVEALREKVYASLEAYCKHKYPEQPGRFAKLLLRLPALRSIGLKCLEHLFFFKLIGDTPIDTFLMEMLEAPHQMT
Procedure, shortened: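 Beta-lactamase reporter inhibition, read as CCF4 fluorescence ratio (ex 405, em 460/530 nm) after 2 h at RT. HEK293T UAS-bla cells, 2500/well, were stimulated with 9-cis-RA at 500 or 100 nM final alongside test compound for 18 h at 37 C.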

[19] = target: Voltage-gated inwardly rectifying potassium channel KCNH2 (Homo sapiens) (UniProt Q12809); assay: qHTS Assay for Small Molecule Inhibitors of the Human hERG Channel Activity (AID 588834);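 note: top concentration of the series differs between compounds; % is set by controls: 0 for no effect and ±100 for the full control effect; lower thallium flux fluorescence means stronger hERG block; nearly all actives have a fitted effect of over 50% in size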
Voltage-gated inwardly rectifying potassium channel KCNH2 (Homo sapiens), sequence (Q12809 whole entry, looked up): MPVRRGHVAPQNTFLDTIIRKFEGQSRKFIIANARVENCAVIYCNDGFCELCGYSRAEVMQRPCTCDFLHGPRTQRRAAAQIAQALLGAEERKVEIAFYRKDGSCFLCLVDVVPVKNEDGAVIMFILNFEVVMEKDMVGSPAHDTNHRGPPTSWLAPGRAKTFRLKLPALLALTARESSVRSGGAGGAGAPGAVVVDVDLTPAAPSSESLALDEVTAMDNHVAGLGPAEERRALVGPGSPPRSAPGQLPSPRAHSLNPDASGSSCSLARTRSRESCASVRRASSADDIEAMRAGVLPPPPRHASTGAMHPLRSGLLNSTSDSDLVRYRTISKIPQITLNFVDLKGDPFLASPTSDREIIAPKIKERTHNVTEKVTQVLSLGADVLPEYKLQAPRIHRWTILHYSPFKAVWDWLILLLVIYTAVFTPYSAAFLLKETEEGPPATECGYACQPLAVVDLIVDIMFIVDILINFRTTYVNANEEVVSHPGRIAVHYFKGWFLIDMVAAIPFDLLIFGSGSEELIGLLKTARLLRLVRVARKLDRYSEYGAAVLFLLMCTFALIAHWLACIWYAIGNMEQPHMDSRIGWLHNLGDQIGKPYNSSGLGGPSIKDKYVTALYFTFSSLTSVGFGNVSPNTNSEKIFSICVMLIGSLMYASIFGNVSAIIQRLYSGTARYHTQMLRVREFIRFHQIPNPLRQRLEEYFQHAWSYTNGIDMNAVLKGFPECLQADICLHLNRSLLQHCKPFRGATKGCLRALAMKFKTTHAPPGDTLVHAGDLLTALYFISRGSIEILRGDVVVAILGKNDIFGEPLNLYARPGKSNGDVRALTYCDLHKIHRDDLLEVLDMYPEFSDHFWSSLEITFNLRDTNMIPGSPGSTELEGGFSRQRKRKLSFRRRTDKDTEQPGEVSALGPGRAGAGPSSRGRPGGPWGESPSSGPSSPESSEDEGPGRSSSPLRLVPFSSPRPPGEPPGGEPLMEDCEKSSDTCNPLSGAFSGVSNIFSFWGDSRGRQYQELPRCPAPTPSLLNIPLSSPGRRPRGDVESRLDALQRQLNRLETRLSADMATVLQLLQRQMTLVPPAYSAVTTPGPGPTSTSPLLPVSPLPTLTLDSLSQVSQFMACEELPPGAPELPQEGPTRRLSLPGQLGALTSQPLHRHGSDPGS
Procedure, shortened: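 Thallium-flux (FluxOR) read-out on FDSS: fluorescence read 10 s before and 2 min after stimulation buffer. hERG-BacMam-transduced U2OS cells, compound exposure about 10 min. AC50 by standard Hill equation.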

[20] = qHTS assay for small molecule agonists of the antioxidant response element (ARE) signaling pathway measured by Nrf2-dependant transcriptional activity - cell viability counter screen (AID 720653; active = well fitted curve in the direction sought with a large enough effect in the repeat runs; an effect the other way counts as inactive or inconclusive; note: % is set by controls: 0 for no effect and ±100 for the full control effect); details: ARE-bla HepG2 viability, CellTiter-Glo ATP luminescence, 16 h; max response: active compounds read low
Procedure, shortened: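 ARE-bla HepG2 cells treated with compounds for 16 h at 37C; this counter screen measures viability as intracellular ATP by CellTiter-Glo luminescence after 30 min at room temperature.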

COc1ccc2nc(N)sc2c1
inactive: activity change, negative = cytotoxicity [1] -14.7% | caspase-3 activation [2] -5.35% | Potency [3] | Potency [4] | Potency [5] | Potency [6] | Potency [7] | Potency [8] | Potency [9] | Potency [10] | Potency [11] | Potency [12] | Potency [13] | Potency [14] | Potency [15] | Potency [16] | outcome [17] | max response [18] 1.97% and 2.53% | Potency [19] | max response [20] -11.5% and -7.03%

C=CCOC(=O)c1ccccc1C(=O)OCC=C
inactive: activity change, negative = cytotoxicity [1] -7.06% | caspase-3 activation [2] -1.58% | Potency [3] | Potency [4] | Potency [5] | Potency [6] | Potency [7] | Potency [8] | Potency [9] | Potency [10] | Potency [11] | Potency [12] | Potency [13] | Potency [14] | Potency [15] | Potency [16] | outcome [17] | max response [18] -2.1% and -17.2% | Potency [19] | max response [20] -21% and -8.82%

COc1c2ccoc2cc2oc(=O)ccc12
inactive: activity change, negative = cytotoxicity [1] -16.3% | caspase-3 activation [2] -0.404% | Potency [3] | Potency [4] | Potency [5] | Potency [6] | Potency [7] | Potency [8] | Potency [9] | Potency [10] | Potency [11] | Potency [12] | Potency [13] | Potency [14] | Potency [15] | Potency [16] | outcome [17] | max response [18] 23.4% | Potency [19] | max response [20] 3.31%

O=NO
inactive: activity change, negative = cytotoxicity [1] -3.27% and -5.21% | caspase-3 activation [2] -1.69% and 0.278% | Potency [3] | Potency [4] | Potency [5] | Potency [6] | Potency [7] | Potency [8] | Potency [9] | Potency [10] | Potency [11] | Potency [12] | Potency [13] | Potency [14] | Potency [15] | Potency [16] | outcome [17] | max response [18] 16.8% and -9.55% | Potency [19] | max response [20] -5.36% and 6.29%

Nc1ccc(S(=O)(=O)O)cc1
inactive: activity change, negative = cytotoxicity [1] -9.81% | caspase-3 activation [2] 0.897% | Potency [3] | Potency [4] | Potency [5] | Potency [6] | Potency [7] | Potency [8] | Potency [9] | Potency [10] | Potency [11] | Potency [12] | Potency [13] | Potency [14] | Potency [15] | Potency [16] | outcome [17] | max response [18] -17.1% | Potency [19] | max response [20] 0.96% and 3.16%

CCO[Si](CCCN)(OCC)OCC
inactive: activity change, negative = cytotoxicity [1] -12% | caspase-3 activation [2] 1.79% | Potency [3] | Potency [4] | Potency [5] | Potency [6] | Potency [7] | Potency [8] | Potency [9] | Potency [10] | Potency [11] | Potency [12] | Potency [13] | Potency [14] | Potency [15] | Potency [16] | max response [18] 16.1% and 0.599% | Potency [19] | max response [20] -1.9% and -14%

O=C(O)CC(C(=O)O)C(CC(=O)O)C(=O)O (centres undefined)
inactive: activity change, negative = cytotoxicity [1] -9.72% | caspase-3 activation [2] -0.624% | Potency [3] | Potency [4] | Potency [5] | Potency [6] | Potency [7] | Potency [8] | Potency [9] | Potency [10] | Potency [11] | Potency [12] | Potency [13] | Potency [14] | Potency [15] | Potency [16] | outcome [17] | max response [18] -2.56% and -11.2% | Potency [19] | max response [20] -9.78% and -3.54%

Clc1cc(Cl)c(Cl)c(Cl)c1Cl
inactive: activity change, negative = cytotoxicity [1] -5.98% | caspase-3 activation [2] 1.31% | Potency [3] | Potency [4] | Potency [5] | Potency [6] | Potency [7] | Potency [8] | Potency [9] | Potency [10] | Potency [11] | Potency [12] | Potency [13] | Potency [14] | Potency [15] | Potency [16] | outcome [17] | max response [18] -0.48% and -22.2% | Potency [19] | max response [20] -0.0319% and -1.01%

CCCCC(CC)CN (centres undefined)
inactive: activity change, negative = cytotoxicity [1] -8.31% and 1.31% | caspase-3 activation [2] -1.36% and 1.48% | Potency [3] | Potency [4] | Potency [5] | Potency [6] | Potency [7] | Potency [8] | Potency [9] | Potency [10] | Potency [11] | Potency [12] | Potency [13] | Potency [14] | Potency [15] | Potency [16] | outcome [17] | max response [18] 27.8% and 7.94% | Potency [19] | max response [20] -5.16% and -12.4%

COC(=O)c1ccc(C=O)cc1
inactive: activity change, negative = cytotoxicity [1] -14.2% | caspase-3 activation [2] 13.7% | Potency [3] | Potency [4] | Potency [5] | Potency [6] | Potency [7] | Potency [8] | Potency [9] | Potency [10] | Potency [11] | Potency [12] | Potency [13] | Potency [14] | Potency [15] | Potency [16] | outcome [17] | max response [18] 21.2% and -1.21% | Potency [19] | max response [20] -1.73% and -0.32%
